{"source": "PubChem BioAssay (NCATS)", "key": {"[1]": {"molecular_target": "Ubiquitin carboxyl-terminal hydrolase 1 (Homo sapiens) (UniProt O94782)", "sequence (O94782 whole entry, looked up)": "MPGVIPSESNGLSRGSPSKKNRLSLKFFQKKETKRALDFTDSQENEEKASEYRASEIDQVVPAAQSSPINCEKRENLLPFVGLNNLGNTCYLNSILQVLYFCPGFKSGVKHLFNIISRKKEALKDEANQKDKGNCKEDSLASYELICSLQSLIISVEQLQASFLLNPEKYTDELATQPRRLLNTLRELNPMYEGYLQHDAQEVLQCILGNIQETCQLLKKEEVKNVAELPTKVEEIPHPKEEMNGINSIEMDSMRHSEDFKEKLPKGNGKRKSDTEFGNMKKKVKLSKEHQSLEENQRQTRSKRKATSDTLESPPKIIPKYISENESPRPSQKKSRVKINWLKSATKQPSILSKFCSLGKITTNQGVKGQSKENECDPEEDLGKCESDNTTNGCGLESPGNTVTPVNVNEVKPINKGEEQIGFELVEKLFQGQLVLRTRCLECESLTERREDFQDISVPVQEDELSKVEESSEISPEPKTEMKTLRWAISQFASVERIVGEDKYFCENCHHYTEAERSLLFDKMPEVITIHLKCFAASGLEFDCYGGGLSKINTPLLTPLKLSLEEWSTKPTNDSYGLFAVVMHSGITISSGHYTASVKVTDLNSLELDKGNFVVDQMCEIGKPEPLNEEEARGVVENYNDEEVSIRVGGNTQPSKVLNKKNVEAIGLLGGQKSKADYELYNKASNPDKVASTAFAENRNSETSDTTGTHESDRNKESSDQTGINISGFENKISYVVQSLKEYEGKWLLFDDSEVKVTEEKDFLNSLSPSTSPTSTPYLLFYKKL", "experiment": "Inhibitors of USP1/UAF1: Pilot qHTS (AID 504865);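 on all read-outs here: rhodamine fluorescence freed from ubiquitin-rhodamine substrate followed over time; top concentration of the series differs between compounds; nearly all actives have a fitted effect of over 35% in size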", "conditions": "purified USP1/UAF1, Ub-rhodamine cleavage fluorescence; series mostly up to 114 µM", "how_it_was_run": "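USP1/UAF1 complex (1nM) preincubated with compound 15 min at room temperature, then Ub-Rho substrate (150nM final) added. Fluorescence read kinetically at 480/540 nm, 6 reads every 60 seconds. Buffer: 50mM HEPES pH 7.8, 0.5mM EDTA, 0.1 mg/ml BSA, 1mM TCEP, 0.01% Tween-20.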"}, "[2]": {"experiment": "qHTS Assay for Lipid Storage Modulators (AID 1519; calls by dose curve)", "conditions": "Drosophila S3 cells, BODIPY lipid droplet/cell ratio, laser cytometry, cells loaded with oleic acid; for activity change, negative = inhibition: at 57.5 µM (top of the series)", "how_it_was_run": "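Cells seeded at 5,000 per well were treated with compounds over a concentration series and loaded with oleic acid (400 uM, as added). Lipid droplet fluorescence (488 nm excitation, 500-530 nm channel) was read by laser-scanning cytometry and normalized to 20 uM Triacsin C.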"}, "[3]": {"molecular_target": "DNA dC->dU-editing enzyme APOBEC-3G (Homo sapiens) (UniProt Q9HC16)", "sequence (Q9HC16 whole entry, looked up)": "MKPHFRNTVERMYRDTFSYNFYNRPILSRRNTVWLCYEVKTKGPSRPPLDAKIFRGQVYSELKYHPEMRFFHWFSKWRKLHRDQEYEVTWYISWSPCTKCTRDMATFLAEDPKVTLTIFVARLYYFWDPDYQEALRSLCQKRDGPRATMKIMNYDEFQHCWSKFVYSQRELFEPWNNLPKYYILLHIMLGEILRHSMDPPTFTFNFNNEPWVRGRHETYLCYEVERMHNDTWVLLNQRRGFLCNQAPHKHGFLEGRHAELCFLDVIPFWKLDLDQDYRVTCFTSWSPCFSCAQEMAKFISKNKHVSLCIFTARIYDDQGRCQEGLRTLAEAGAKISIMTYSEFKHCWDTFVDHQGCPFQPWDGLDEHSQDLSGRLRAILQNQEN", "experiment": "qHTS for inhibitors of Vif-A3G interactions: Validation (AID 588379)", "conditions": "Vif-A3G protein interaction assay; series mostly up to 46.1 µM", "how_it_was_run": "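HeLa cells stably expressing Vif and A3G-eYFP, 700 cells/well, incubated overnight at 37 deg C, then exposed to compound overnight at 37 deg C. Inhibition of Vif-mediated degradation read as increased yellow fluorescence (Ex 488/Em 500-530) by laser-scanning cytometry.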"}, "[4]": {"molecular_target": "ATP-dependent 6-phosphofructokinase (Trypanosoma brucei brucei) (UniProt O15648)", "sequence (O15648 whole entry, looked up)": "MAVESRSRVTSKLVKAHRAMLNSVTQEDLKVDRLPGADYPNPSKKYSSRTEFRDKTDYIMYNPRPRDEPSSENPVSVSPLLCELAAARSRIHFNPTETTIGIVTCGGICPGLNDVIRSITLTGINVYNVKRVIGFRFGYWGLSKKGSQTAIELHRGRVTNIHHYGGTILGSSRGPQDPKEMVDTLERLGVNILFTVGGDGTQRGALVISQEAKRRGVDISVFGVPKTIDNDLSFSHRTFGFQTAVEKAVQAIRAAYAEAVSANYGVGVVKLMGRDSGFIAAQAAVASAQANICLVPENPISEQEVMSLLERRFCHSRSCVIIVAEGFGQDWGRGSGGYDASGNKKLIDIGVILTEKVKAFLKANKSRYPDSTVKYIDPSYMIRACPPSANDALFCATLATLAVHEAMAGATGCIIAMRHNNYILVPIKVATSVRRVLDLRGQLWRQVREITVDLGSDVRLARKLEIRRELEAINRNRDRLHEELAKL", "experiment": "qHTS Assay to Find Inhibitors of T. brucei phosphofructokinase: hit validation (AID 492961);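 further: luminescence reports ADP formed as PFK phosphorylates fructose-6-phosphate with ATP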", "conditions": "T. brucei PFK, ADP-Glo luminescence; series mostly up to 51.4 µM", "how_it_was_run": "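In this biochemical qHTS validation, titrated compounds were tested against 1.25 nM PFK with 0.1 mM ATP and 0.5 mM F6P. Percent activity came from controls lacking or containing enzyme.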"}, "[5]": {"experiment": "Cell Viability - LYMP1-002 - Assay at 24 hr (AID 993)", "conditions": "LYMP1-002 lymphoblastoid cells viability; series mostly up to 92.2 µM", "how_it_was_run": "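Cells plated 2500/well, 5 hr 37 C; compounds added, 24 hr 37 C; CellTiter-Glo added, 30 min RT; luminescence read. Tetraoctylammonium bromide positive control. Hill-equation AC50.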"}, "[6]": {"experiment": "Cell Viability - LYMP1-002 - Assay at 40 hr (AID 994); further: nearly all actives have a fitted effect of over 60% in size", "conditions": "LYMP1-002 lymphoblastoid cell viability; series mostly up to 92.2 µM", "how_it_was_run": "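Luminescent ATP signal served as the viability readout, with decreases taken as toxicity. Cells were treated with compounds across a concentration range for 40 hours at 37 C, and AC50 values came from standard Hill modeling.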"}, "[7]": {"experiment": "qHTS Assay for Identification of Small Molecule Inducers of Hypoxia Response (AID 2120; active means well fitted curve in the direction sought with a large enough effect in the signal ratio, with a control signal flat, not every such curve was filed as active; the % refers to the signal ratio)", "conditions": "hypoxia response reporter cells, beta-lactamase ratio readout; series mostly up to 104 µM", "how_it_was_run": "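ME-180 HRE-bla cells plated in Opti-MEM/0.5% dialyzed FBS, rested 4-5 h, then dosed with compound titrations by pin tool. After 17 h at 37 degrees C, CCF4 dye loaded 2.5 h at RT; 460/530 nm ratio gave %Activity and AC50.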"}, "[8]": {"molecular_target": "Estrogen receptor (Homo sapiens) (UniProt P03372)", "sequence (P03372 whole entry, looked up)": "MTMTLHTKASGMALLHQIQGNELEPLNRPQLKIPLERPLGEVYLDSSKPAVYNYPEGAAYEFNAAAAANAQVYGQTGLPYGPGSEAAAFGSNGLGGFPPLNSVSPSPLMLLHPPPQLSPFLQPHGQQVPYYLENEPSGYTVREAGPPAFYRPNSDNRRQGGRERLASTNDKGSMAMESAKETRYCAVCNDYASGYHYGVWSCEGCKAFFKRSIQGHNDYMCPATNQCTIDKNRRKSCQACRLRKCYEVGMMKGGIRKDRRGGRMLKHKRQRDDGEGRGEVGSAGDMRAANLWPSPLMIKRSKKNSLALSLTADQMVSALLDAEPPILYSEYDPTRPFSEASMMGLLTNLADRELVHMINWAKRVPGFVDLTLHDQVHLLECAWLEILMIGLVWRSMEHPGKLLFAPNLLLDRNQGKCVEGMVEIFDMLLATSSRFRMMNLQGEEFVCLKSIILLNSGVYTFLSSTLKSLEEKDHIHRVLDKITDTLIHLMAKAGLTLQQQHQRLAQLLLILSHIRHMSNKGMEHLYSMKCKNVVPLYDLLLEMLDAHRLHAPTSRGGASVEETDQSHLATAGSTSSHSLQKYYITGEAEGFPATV", "experiment": "qHTS assay for small molecule agonists of estrogen receptor alpha signaling (AID 588514; calls by dose curve; further: nearly all actives have a fitted effect of over 70% in size)", "conditions": "ER-alpha-UAS-bla HEK293, beta-lactamase ratio, 18 h, percent of full estradiol response, vehicle zero; series mostly up to 76.8 µM", "how_it_was_run": "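Cells were plated at 5000/well, incubated 4 hrs at 37 C, dosed with compound titration series, incubated 18 hrs at 37 C, loaded with CCF4 dye for 2 hrs at RT, then fluorescence was read.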"}, "[9]": {"molecular_target": "Androgen receptor (Homo sapiens) (UniProt P10275)", "sequence (P10275 whole entry, looked up)": "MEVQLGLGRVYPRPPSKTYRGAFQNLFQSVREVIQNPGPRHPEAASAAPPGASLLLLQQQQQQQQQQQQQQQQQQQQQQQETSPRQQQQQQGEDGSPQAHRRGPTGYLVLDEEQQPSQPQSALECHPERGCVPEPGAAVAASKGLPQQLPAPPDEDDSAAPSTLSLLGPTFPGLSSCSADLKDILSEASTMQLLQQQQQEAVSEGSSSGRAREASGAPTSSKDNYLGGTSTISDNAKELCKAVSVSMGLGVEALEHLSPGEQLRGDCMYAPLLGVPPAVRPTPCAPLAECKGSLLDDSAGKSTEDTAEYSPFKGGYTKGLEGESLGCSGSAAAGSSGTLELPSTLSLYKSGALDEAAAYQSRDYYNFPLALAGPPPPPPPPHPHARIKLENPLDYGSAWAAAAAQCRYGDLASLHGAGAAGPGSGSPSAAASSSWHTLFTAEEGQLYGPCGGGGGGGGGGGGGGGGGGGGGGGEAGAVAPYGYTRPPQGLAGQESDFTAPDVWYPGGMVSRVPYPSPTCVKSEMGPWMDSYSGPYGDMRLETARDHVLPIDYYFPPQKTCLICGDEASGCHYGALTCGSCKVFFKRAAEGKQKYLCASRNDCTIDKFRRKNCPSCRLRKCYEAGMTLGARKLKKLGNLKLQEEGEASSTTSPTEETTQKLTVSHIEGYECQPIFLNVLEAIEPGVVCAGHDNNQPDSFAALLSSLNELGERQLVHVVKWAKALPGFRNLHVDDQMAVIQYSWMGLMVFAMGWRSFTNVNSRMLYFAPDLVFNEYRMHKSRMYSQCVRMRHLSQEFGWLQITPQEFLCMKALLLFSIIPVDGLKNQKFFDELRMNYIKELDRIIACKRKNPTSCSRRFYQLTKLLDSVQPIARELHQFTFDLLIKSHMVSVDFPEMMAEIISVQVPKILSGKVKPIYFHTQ", "experiment": "qHTS assay for small molecule antagonists of androgen receptor signaling (AID 588516; active means well fitted curve in the direction sought with a large enough effect in the signal ratio, with a control signal flat, not every such curve was filed as active; the % refers to the signal ratio; further: potency means the concentration at half of the fitted maximal effect)", "conditions": "AR-UAS-bla HEK293, beta-lactamase ratio, antagonist mode, 16 h; series mostly up to 76.8 µM", "how_it_was_run": "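AR-UAS-bla-GripTite HEK 293 cells (2000/well, 5 h at 37 C) received compound titrations, then R1881 at 10 nM final; after 16 h at 37 C, CCF4 dye 2 h RT, beta-lactamase fluorescence read; IC50 from Hill fits.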"}, "[10]": {"molecular_target": "Glucocorticoid receptor (Homo sapiens) (UniProt P04150)", "sequence (P04150 whole entry, looked up)": "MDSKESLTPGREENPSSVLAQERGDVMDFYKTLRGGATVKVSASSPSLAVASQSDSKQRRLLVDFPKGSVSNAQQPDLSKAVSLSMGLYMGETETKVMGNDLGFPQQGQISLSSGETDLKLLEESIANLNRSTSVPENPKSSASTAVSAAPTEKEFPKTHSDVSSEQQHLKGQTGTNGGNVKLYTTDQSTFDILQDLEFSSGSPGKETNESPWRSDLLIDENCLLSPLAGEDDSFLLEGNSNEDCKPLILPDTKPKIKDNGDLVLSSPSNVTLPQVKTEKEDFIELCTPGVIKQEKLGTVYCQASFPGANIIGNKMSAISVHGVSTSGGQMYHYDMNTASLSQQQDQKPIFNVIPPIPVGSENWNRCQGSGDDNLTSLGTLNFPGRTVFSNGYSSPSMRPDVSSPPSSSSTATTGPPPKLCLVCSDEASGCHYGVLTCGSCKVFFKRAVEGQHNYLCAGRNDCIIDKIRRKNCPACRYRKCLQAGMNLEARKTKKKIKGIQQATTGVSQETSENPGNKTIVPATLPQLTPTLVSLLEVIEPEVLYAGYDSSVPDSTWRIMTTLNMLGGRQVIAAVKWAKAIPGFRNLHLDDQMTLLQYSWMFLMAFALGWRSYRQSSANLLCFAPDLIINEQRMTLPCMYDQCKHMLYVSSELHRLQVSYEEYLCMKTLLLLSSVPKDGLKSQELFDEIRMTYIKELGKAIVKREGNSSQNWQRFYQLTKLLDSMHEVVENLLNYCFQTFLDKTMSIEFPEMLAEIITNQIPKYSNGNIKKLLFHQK", "experiment": "qHTS assay for small molecule agonists of glucocorticoid receptor signaling (AID 588532; active means well fitted curve in the direction sought with a large enough effect in the signal ratio, with a control signal flat; the % refers to the signal ratio)", "conditions": "HeLa MMTV-bla, beta-lactamase ratio, agonist, 18 h; stronger effect = higher value; percent of dexamethasone control, DMSO zero", "how_it_was_run": "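Quantitative HTS using CellSensor MMTV-bla HeLa cells in charcoal/dextran-treated serum; compounds tested up to 92 uM. After 18 h at 37 C, CCF4 dye reported reporter induction.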"}, "[11]": {"molecular_target": "Glucocorticoid receptor (Homo sapiens) (UniProt P04150)", "experiment": "qHTS assay for small molecule antagonists of glucocorticoid receptor signaling (AID 588533; active means well fitted inhibition curve with a large enough effect in the signal ratio, with a control signal flat, not every such curve was filed as active; the % refers to the signal ratio)", "conditions": "HeLa MMTV-bla, GRE beta-lactamase ratio, antagonist mode, 18 h; series mostly up to 76.8 µM", "how_it_was_run": "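Antagonist-mode qHTS: compound titrations added to GRE-bla HeLa cells, then dexamethasone 2 nM final; 18 h, 37 C. CCF4 FRET fluorescence normalized to dexamethasone and DMSO; IC50 from Hill fit.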"}, "[12]": {"experiment": "qHTS assay for small molecule antagonists of peroxisome proliferator-activated receptor delta signaling (AID 588535; active means well fitted inhibition curve with a large enough effect in the signal ratio, with a control signal flat, not every such curve was filed as active; the % refers to the signal ratio)", "conditions": "HEK293T PPARd-UAS-bla, beta-lactamase FRET ratio, 18 h; 460 nm channel", "how_it_was_run": "(§1)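 HEK293T PPAR-delta-UAS-bla cells, 4000/well, 2% charcoal/dextran FBS; 5 h 37 C; cpd titration; 18 h 37 C; CCF4 2 h RT; FI 460/530 nm; Hill fit → IC50, efficacy.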"}, "[13]": {"molecular_target": "Peroxisome proliferator-activated receptor delta (Homo sapiens) (UniProt Q03181)", "sequence (Q03181 whole entry, looked up)": "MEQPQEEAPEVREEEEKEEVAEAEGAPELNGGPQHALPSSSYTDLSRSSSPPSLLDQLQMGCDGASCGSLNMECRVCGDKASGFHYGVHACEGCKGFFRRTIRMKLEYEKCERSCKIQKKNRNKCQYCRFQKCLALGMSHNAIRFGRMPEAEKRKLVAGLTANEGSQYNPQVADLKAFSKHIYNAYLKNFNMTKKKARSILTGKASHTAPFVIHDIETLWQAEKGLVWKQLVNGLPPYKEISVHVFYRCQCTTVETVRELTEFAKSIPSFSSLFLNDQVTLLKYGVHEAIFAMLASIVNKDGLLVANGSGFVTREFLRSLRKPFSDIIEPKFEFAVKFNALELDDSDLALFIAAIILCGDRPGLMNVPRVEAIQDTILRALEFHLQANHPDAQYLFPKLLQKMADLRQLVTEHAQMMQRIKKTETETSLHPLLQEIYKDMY", "experiment": "qHTS assay for small molecule antagonists of peroxisome proliferator-activated receptor delta signaling (AID 588535)", "conditions": "HEK293T PPARd-UAS-bla, beta-lactamase FRET ratio, 18 h; series mostly up to 76.7 µM", "how_it_was_run": "as §1"}, "[14]": {"molecular_target": "Peroxisome proliferator-activated receptor gamma (Homo sapiens) (UniProt P37231)", "experiment": "qHTS assay for small molecule agonists of peroxisome proliferator-activated receptor gamma signaling (AID 588536; active means well fitted curve in the direction sought with a large enough effect in the signal ratio, with a control signal flat, not every such curve was filed as active; the % refers to the signal ratio)", "conditions": "HEK293 PPARg-UAS-bla, beta-lactamase ratio, 16 h, percent of rosiglitazone response, DMSO as zero; series mostly up to 76.7 µM", "how_it_was_run": "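GeneBLAzer PPAR-gamma-UAS-bla HEK293 cells in 1% charcoal/dextran-treated FBS medium were treated 16 h at 37 C with compounds. Beta-lactamase activity was read by CCF4 ratio (460/530 nm). Response was normalized to 2 uM rosiglitazone (100%) and DMSO, then Hill-fitted for EC50 and efficacy.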"}, "[15]": {"molecular_target": "Vitamin D3 receptor (Homo sapiens) (UniProt P11473)", "sequence (P11473 whole entry, looked up)": "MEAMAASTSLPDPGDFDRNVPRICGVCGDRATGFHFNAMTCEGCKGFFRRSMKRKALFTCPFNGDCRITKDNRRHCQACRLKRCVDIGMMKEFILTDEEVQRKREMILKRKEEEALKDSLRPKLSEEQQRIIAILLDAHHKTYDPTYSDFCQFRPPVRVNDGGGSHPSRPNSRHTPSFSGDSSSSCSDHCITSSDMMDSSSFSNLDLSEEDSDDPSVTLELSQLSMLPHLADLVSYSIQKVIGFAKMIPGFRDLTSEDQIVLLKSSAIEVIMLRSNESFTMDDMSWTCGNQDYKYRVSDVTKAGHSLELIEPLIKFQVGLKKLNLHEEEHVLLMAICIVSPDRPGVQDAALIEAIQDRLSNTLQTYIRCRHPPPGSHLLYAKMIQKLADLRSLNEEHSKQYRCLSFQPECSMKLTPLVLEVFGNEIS", "experiment": "qHTS assay for small molecule antagonists of vitamin D receptor signaling (AID 588541; calls by dose curve)", "conditions": "HEK293T VDR-UAS-bla, beta-lactamase ratio, antagonist mode; series mostly up to 76.7 µM", "how_it_was_run": "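Antagonist-mode beta-lactamase reporter assay: HEK293T VDR-UAS-bla cells were exposed to titrated compound alongside 1-alpha,25-dihydroxyvitamin D3 at 3 nM final for 16 h. Values were normalized to the 50 nM agonist control and DMSO basal, with IC50 and efficacy from Hill equation fits.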"}, "[16]": {"molecular_target": "Vitamin D3 receptor (Homo sapiens) (UniProt P11473)", "experiment": "qHTS assay for small molecule agonists of vitamin D receptor signaling (AID 588543; calls by dose curve)", "conditions": "HEK293T VDR-UAS-bla, beta-lactamase ratio, 16 h; series mostly up to 76.8 µM", "how_it_was_run": "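GeneBLAzer VDR-UAS-bla HEK293T cells in 2% charcoal-stripped FBS medium were dosed with compound titrations for 16 h at 37 °C; CCF4 β-lactamase readout (405 nm ex, 460/530 nm em). EC50 and efficacy from Hill fits, normalized to 50 nM calcitriol (100%) and DMSO (0%).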"}, "[17]": {"experiment": "qHTS assay for small molecule agonists of retinoid X receptor alpha signaling (AID 588544)", "conditions": "HEK293T RXRa-UAS-bla, beta-lactamase reporter, 18 h; 530 nm emission"}, "[18]": {"molecular_target": "alpha-glucosidase (Oryza sativa, rice) (UniProt Q653V4)", "experiment": "Counterscreen for Glucocerebrosidase Inhibitors: qHTS Assay for Rice alpha-Glucosidase at pH 5.0 (AID 997)", "conditions": "rice alpha-glucosidase enzyme activity; series mostly up to 76.9 µM", "how_it_was_run": "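Rice alpha-glucosidase (4 nM final) with 400 uM 4-methylumbelliferyl-alpha-D-glucopyranoside in citrate buffer pH 5.0, 20 min at room temperature, stopped at pH 10; fluorescence 365/440 nm, compounds 0.7 nM–77 uM, AC50 from Hill fits.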"}, "[19]": {"molecular_target": "Androgen receptor (Homo sapiens) (UniProt P10275)", "experiment": "qHTS assay for small molecule agonists of androgen receptor signaling (AID 588515; active means well fitted curve in the direction sought with a large enough effect in the signal ratio, with a control signal flat; the % refers to the signal ratio)", "conditions": "AR-UAS-bla HEK293, beta-lactamase ratio, agonist 16 h; stronger effect = higher value", "how_it_was_run": "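EC50 and efficacy came from Hill fits of titrations (up to 92 uM) normalized to 30 nM R1881 as 100% and DMSO as 0%. Compound exposure was 16 h at 37 C on AR-UAS-bla HEK293 cells, with a 405/460/530 nm CCF4 fluorescence read.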"}, "[20]": {"conditions": "measured here: cell count channel max response"}, "[21]": {"conditions": "measured here: lipid channel max response"}}, "note": "Records with an inconclusive call do not appear. Entries that show only a call come without a potency. Active and inactive are the calls of the source. Unless noted, the call rests on the fitted dose curve; in most records, active means well fitted curve in the direction sought with a large enough effect; inconclusive means small, poorly fitted or top-dose-only effect, or another doubt; inactive means no such curve, though single readings can be large; an effect the other way counts as inactive or inconclusive.", "data": [{"smiles": "COc1ccc(C[C@H](N)C(=O)N[C@@H]2[C@H](O)[C@H](n3cnc4c(N(C)C)ncnc43)O[C@@H]2CO)cc1", "values": [{"measurement": "outcome", "setting": "[1]", "value": "inactive"}]}, {"smiles": "Nc1nc2c(ncn2[C@@H]2O[C@H](CO)[C@@H](O)[C@H]2O)c(=O)[nH]1", "values": [{"measurement": "activity change, negative = inhibition", "setting": "[2]", "value": "-2.55% (inactive)"}, {"measurement": "max response", "setting": "[2]; [20]", "value": -11.6, "unit": "%"}, {"measurement": "max response", "setting": "[2]; [21]", "value": -14.4, "unit": "%"}, {"measurement": "outcome", "setting": "[1]", "value": "inactive"}, {"measurement": "outcome", "setting": "[3]", "value": "inactive"}]}, {"smiles": "CC(=O)c1cc2c(cc1O)OC(C)(C)C=C2", "values": [{"measurement": "activity change, negative = inhibition", "setting": "[2]", "value": "18.6% (inactive)"}, {"measurement": "max response", "setting": "[2]; [20]", "value": -14.4, "unit": "%"}, {"measurement": "max response", "setting": "[2]; [21]", "value": 0.328, "unit": "%"}, {"measurement": "outcome", "setting": "[1]", "value": "inactive"}]}, {"smiles": "CC[C@]1(O)CC2CN(CCc3c([nH]c4ccccc34)[C@@](C(=O)OC)(c3cc4c(cc3OC)N(C)[C@H]3[C@@](O)(C(=O)OC)[C@H](OC(C)=O)[C@]5(CC)C=CCN6CC[C@]43[C@@H]65)C2)C1", "note": "(stereo partly drawn)", "values": [{"measurement": "outcome", "setting": "[4]", "value": "inactive"}]}, {"smiles": "Cc1ccc(N)cc1O", "values": [{"measurement": "outcome", "setting": "[5]", "value": "inactive"}, {"measurement": "outcome", "setting": "[6]", "value": "inactive"}, {"measurement": "outcome", "setting": "[7]", "value": "inactive"}, {"measurement": "outcome", "setting": "[8]", "value": "inactive"}, {"measurement": "Potency", "setting": "[9]", "value": "inactive"}, {"measurement": "activation", "setting": "[10]", "value": "0.383% (inactive)"}, {"measurement": "outcome", "setting": "[11]", "value": "inactive"}, {"measurement": "max response", "setting": "[12]", "value": -0.329, "unit": "%"}, {"measurement": "outcome", "setting": "[13]", "value": "inactive"}, {"measurement": "outcome", "setting": "[14]", "value": "inactive"}, {"measurement": "outcome", "setting": "[15]", "value": "inactive"}, {"measurement": "outcome", "setting": "[16]", "value": "inactive"}, {"measurement": "max response", "setting": "[17]", "value": 6.75, "unit": "%"}]}, {"smiles": "CC(=O)O[C@H]1C(=O)[C@@]2(C)[C@H]([C@H](OC(=O)c3ccccc3)[C@]3(O)C[C@H](OC(=O)[C@H](O)[C@@H](NC(=O)c4ccccc4)c4ccccc4)C(C)=C1C3(C)C)[C@]1(OC(C)=O)CO[C@@H]1C[C@@H]2O", "values": [{"measurement": "outcome", "setting": "[18]", "value": "inactive"}, {"measurement": "outcome", "setting": "[4]", "value": "inactive"}, {"measurement": "outcome", "setting": "[1]", "value": "inactive"}, {"measurement": "outcome", "setting": "[3]", "value": "inactive"}, {"measurement": "outcome", "setting": "[8]", "value": "inactive"}, {"measurement": "activation", "setting": "[19]", "value": "-6.87% (inactive)"}, {"measurement": "Potency", "setting": "[9]", "value": "50.1 nM (active)"}, {"measurement": "outcome", "setting": "[16]", "value": "inactive"}, {"measurement": "max response", "setting": "[17]", "value": -13.7, "unit": "%"}]}]}
